# KB-V1 MDR tox – qHTS assay for MDR1-selective chemotherapeutics: Primary screen using the drug-selected MDR subline cells KB-V1; 400,000 compounds, 3.4% hits; Potency, µM (series often up to 46.1 µM), hits mostly cytotoxic; KB-V1 MDR cells viability, CellTiter-Glo, 72 h; further: on the % scale 0 is the no-effect control and ±100 the full control effect; nearly all actives have a fitted effect of over 60% in size
#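 Compound-treated KB-V1 multidrug-resistant cells, 72 h, 37 degrees C; viability by CellTiter-Glo. Fitted qHTS curves give the values.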
# HT1080 IDH1KD tx – qHTS for induction of synthetic lethality in tumor cells producing 2HG: qHTS for the HT-1080-IDH1KD cell line; Potency, µM (doses to about 46.1 µM), for inactives: at the top dose activity, negative = toxicity, most hits filed as cytotoxic; AID 686971, 2013; 360,000 compounds, 2% hits; HT-1080 IDH1 knockdown viability, ATP luminescence, 48 h;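 further: 0% = DMSO wells and -100% = cell-free medium wells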
#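 Luminescent ATP read-out (CellTiter-Glo, 10 min at room temperature) after 48 h compound exposure at 37 °C gave viability of IDH1-knockdown HT-1080 cells. Activity was normalised to DMSO and cell-free wells, then fitted as concentration-response curves.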
# ATXN2 expr inh – Primary qHTS for Inhibitors of ATXN expression | HEK-293 ATXN2-luciferase reporter, luminescence, 24 h | Potency, µM (titrated, usually from 57 µM), for the others: at the highest dose activity change, negative = inhibition, most hits filed as inhibitors | 360,000 compounds, 0.72% hits | AID 1745845, 2022; further: on the % scale 0 is the no-effect control and ±100 the full control effect; nearly all actives have a fitted effect of over 55% in size
#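 ATXN2-luciferase reporter cells (luciferase flanked by upstream and downstream ATXN2 gene portions) were treated 24 h at 37 °C with compounds at up to 57 uM. SteadyGlo luminescence gave expression; GF-AFC fluorescence gave viability.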
# KB-3-1 tox – qHTS assay for MDR1-selective chemotherapeutics: Primary screen using the parental adenocarcinoma cell KB-3-1 | KB-3-1 viability, CellTiter-Glo ATP luminescence, 72 h | Potency, µM (series often up to 46.1 µM), most hits filed as cytotoxic | 400,000 compounds, 1.4% hits | AID 1347075, 2019; further: on the % scale 0 is the no-effect control and ±100 the full control effect; nearly all actives have a fitted effect of over 60% in size
#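 Cytotoxicity measured as CellTiter-Glo luminescence after 72 h at 37 C. Compound titrations were pinned onto drug-naive KB-3-1 parental adenocarcinoma cells grown in DMEM with 10% FBS, and normalized data fitted to concentration-response curves.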
# HT1080-NT tox – qHTS for induction of synthetic lethality in tumor cells producing 2HG: qHTS for the HT-1080-NT fibrosarcoma cell line; HT-1080-NT fibrosarcoma viability, CellTiter-Glo ATP luminescence, 48 h; Potency, µM (doses to about 46.1 µM), without a hit: top-dose activity, negative = less viability, usual class: cytotoxic; 360,000 compounds, 1.6% hits; AID 686970, 2013;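 further: NT is the 2HG producing partner of a matched IDH1 knockdown line; 0% = DMSO-treated cells and -100% = media-only wells without cells; nearly all actives have a fitted effect of over 55% in size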
#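 Viability of the 2HG-overproducing fibrosarcoma line after 48 hours of compound exposure at 37 degrees C was determined by luminescence with CellTiter-Glo, and concentration-effect curves were then fitted and categorized.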
# S2 tox – Viability Counterscreen for Primary qHTS for Inhibitors of ATXN expression; 400,000 compounds, 0.49% hits; Potency, µM (top dose mostly 56.7 µM), most hits filed as cytotoxic; S2 cells (HEK-293 line with an ATXN2-luciferase reporter) viability, CellTiter-Fluor protease fluorescence, 24 h; AID 651635, 2014; further: nearly all actives have a fitted effect of over 40% in size
# The depositor's hits bear a star; i = inactive; ? = inconclusive; · = no result given; ! = repeats disagree. An excerpt weighted towards active compounds, which were near 6.2% of everything screened. The call rests on the fitted dose curve; in most records, active means well fitted curve in the direction sought with a large enough effect; inconclusive means small, poorly fitted or top-dose-only effect, or another doubt; inactive means no such curve, though single readings can be large; an effect the other way counts as inactive or inconclusive. Potency means the concentration at half of the fitted maximal effect.
SMILES,KB-V1 MDR tox,HT1080 IDH1KD tx,ATXN2 expr inh,KB-3-1 tox,HT1080-NT tox,S2 tox
C=C(C)CSc1cc(C)nc2c(-c3ccccc3)c(C)nn12,6.5µM*,-26%,·,?,?,i
O=C(CCNS(=O)(=O)c1ccccc1F)N1CCN(C(c2ccccc2)c2ccccc2)CC1,8.2µM*,-25%,-11%,?,-22%,?
COc1ccc(CCNC(=O)CCn2c(=O)c3ccccc3n(Cc3ccccc3)c2=O)cc1OC,i,·,5%,i,·,i
CC(C)C(=O)Nc1cccc(NC(=S)NC(=O)c2ccc(Cl)cc2)c1,2.9µM*,?,5%,?,?,i
O=C(C1CCC(CNS(=O)(=O)c2cccc3nsnc23)CC1)N1CCN(c2ccccn2)CC1 (centres undefined),18µM*,-11%,-10%,i,-17%,i
Cc1nc2nc(NC(=O)C(C)(C)C)[nH]n2c(=O)c1Cc1ccccc1,i,·,5%,i,·,i
Cc1ccc(P(=O)(c2ccc(C)cc2)[C@@H](NC(c2ccccc2)c2ccccc2)c2ccccc2)cc1,21µM*,16µM*,?,?,15µM*,?
Clc1ccc(-n2nnnc2-c2cnc(-c3ccncc3)nc2-c2cccs2)cc1,?,-19%,-11%,?,-16%,i
CN(C)CCSc1nc(-c2ccccc2)nc2c1COC(C)(C)C2,10µM*,?,-21%,i,?,i
O=C(COc1ccccc1F)Nc1ccc2[nH]c(=O)[nH]c2c1,6.5µM*,1%,3%,?,10%,?
COc1ccc(OC)c(CCNC(=O)c2ccc3[nH]c(C)c(C)c3c2)c1,i,·,·,i,·,·
Cc1ccc(/C=C2/SC(=O)N(CC(=O)N3CCOCC3)C2=O)s1,21µM*,9%,7%,i,5%,?
COc1cc(OC)cc(-c2c(-c3ccc(F)cc3)c3cc(-c4ccc5[nH]ccc5c4)ccc3n2C)c1,21µM*,-7%,-21%,i,-7%,i
CC(C)n1cc(/C=C/c2cc[n+](C)cc2)c2ccccc21,i,9.2µM*,?,1.3µM*,?,i
CCc1ncn(CCc2ccccc2OC)c1C(C)C,?,?,-3%,?,?,i
Cc1ccc(Cc2cnc(NC(=O)c3ccco3)s2)cc1,18µM*,-5%,11%,i,-15%,i
Nc1nc(=S)c2ncn(C3OC(CO)C(O)C3O)c2[nH]1 (centres undefined),1µM*,21µM*,-24%,5.8µM*,15µM*,i
Nc1ncnc2ccccc12,·,·,-9%,·,·,·
Cc1ccc(NC(=O)C[n+]2cc(-c3ccccc3)n3c2CCC3)cc1,i,-11%,·,?,9%,i
CCNc1nc(NCC)nc(N/N=C/c2ccc([N+](=O)[O-])o2)n1,21µM*,-11%,-18%,?,-7%,i
CC(=O)Nc1cccc(NC(=O)c2c(-c3ccccc3Cl)noc2C)c1,16µM*,-12%,3%,i,-7%,i
CCOC(=O)c1ccc(NC(=O)C2CCCN(S(=O)(=O)c3ccc(F)cc3)C2)cc1 (centres undefined),?,?,32µM*,i,?,?
O=C(Nc1ccc(N2CCCC2)cc1)c1cccc(-c2cc3ccccc3oc2=O)c1,i,0%,0%,i,7%,i
Cc1nc(Nc2ccccc2)sc1C(=O)c1ccc(F)cc1,i,-29%,49%,i,-22%,i
Cc1cc(NC(=O)CSc2nc3c([nH]c4ccccc43)c(=O)n2-c2ccc(Cl)cc2)no1,?,·,3%,i,·,i
CCOC(=O)c1c(NC(=O)CN2CCOCC2)sc2c1CC(C)(C)OC2,i,7%,6%,i,2%,i

# Source: PubChem
